In ChEMBL document CHEMBL3988442, “University of Dundee, Small-Polar-MMV Screening Library” (2021):
About 950 (1.4%) of roughly 69,000 compounds showed an effect of 50% or more. The sample as a whole holds a higher share of strong results than the screen did.

What follows are compounds tested on Mycobacterium tuberculosis (assay: Cornell M. t heat shock assay; further: in the data most compounds retested in dose-response had high values).
Type: functional, organism-based
Design: dose or concentration left out as unconfirmed
With `COCc1nc2cc(NCc3ccc(CO)o3)ccc2o1` the “Percent Effect” value was -21.34%.
`CS(=O)(=O)N1CC[C@H]2OCC[C@@]2(C(=O)NCCc2ccccn2)C1.O=C(O)C(F)(F)F` was tested, and the “Percent Effect” value was -5.552%.
In the case of `COc1cccc(-c2nc(CNCc3cccnc3)cs2)c1`, the “Percent Effect” value is reported as -18.41%.
With `CCCC1CCCN(Cc2csc(-c3ncccn3)n2)CC1` (configuration not stated) the “Percent Effect” value was 31.96%.
`CCn1nc(C)c(CN(C)S(=O)(=O)c2cnn(C)c2)c1C` was tested, and the “Percent Effect” value was 0.2173%.
With `CCc1ncnc2c1CCN(C(=O)c1ccccn1)CC2.O=C(O)C(F)(F)F` the “Percent Effect” value was -22.3%.
In the case of `O=C(N1CCCCC1)N1CCN(CC(O)c2ccccc2)CC1` (configuration not stated), the “Percent Effect” value is reported as -21.19%.
With `CC(C)NC(=O)N(Cc1cc(O)nc2ccccc12)C(C)C` the “Percent Effect” value was -8.593%.
With `C[S+]([O-])c1nncn1CC(=O)c1ccc(OC(F)F)cc1` (configuration not stated) the “Percent Effect” value was 27.46%.
`COc1cc(F)ccc1C(C(=O)O)N(C)Cc1ccon1` (configuration not stated) was tested, and the “Percent Effect” value was 98.53%.
In the case of `Clc1ccccc1CCN1CCN(c2ccc3nncn3n2)CC1`, the “Percent Effect” value is reported as 33.42%.
`CC(NCCc1nccn1Cc1ccccc1)c1cccs1` (configuration not stated) was tested, and the “Percent Effect” value was 34.94%.
With `CCc1nc(-c2ccnc(N3CCNCC3)n2)no1.Cl.Cl` the “Percent Effect” value was -8.056%.
In the case of `Cc1ccc(CNC2CC3(CCN(CCO)CC3)c3ccccc32)s1.O=C(O)C(F)(F)F.O=C(O)C(F)(F)F` (configuration not stated), the “Percent Effect” value is reported as 0.5733%.
`CN1C(=O)CC(c2ccccc2)C12CCN(CC1CC1)CC2.O=C(O)C(F)(F)F` (configuration not stated) was tested, and the “Percent Effect” value was 1.497%.
In the case of `COCCN1C[C@@H]2CN(Cc3ccc(C)s3)CCC[C@]2(C(=O)O)C1.O=C(O)C(F)(F)F.O=C(O)C(F)(F)F`, the “Percent Effect” value is reported as -29.4%.
In the case of `CN(C)CC(=O)N1CCC2(CC1)CN(Cc1cccnc1)C(=O)CO2`, the “Percent Effect” value is reported as -16.01%.
`c1ccc(-c2nc(CN3CCOC(Cn4cccn4)C3)no2)cc1` (configuration not stated) was tested, and the “Percent Effect” value was 2.98%.
In the case of `Cn1ncc2c(=O)[nH]c(CN3CCCC3c3cccs3)nc21` (configuration not stated), the “Percent Effect” value is reported as 80.29%.
With `CN(CCO)C[C@@H]1CN(C2CCN(c3ccccc3Cl)CC2)C[C@@H]1CO` the “Percent Effect” value was 81.68%.
For `Cc1ccc(CNCC(C)Oc2ccccn2)cc1.Cl` (configuration not stated), the “Percent Effect” value was -12.77%.
`Cc1ccc(CN2C[C@@H]3CN(C(=O)c4cccn4C)C[C@@H]3C2)cc1.O=C(O)C(F)(F)F` was tested, and the “Percent Effect” value was -6.874%.
For `CCOc1ccccc1-c1cc(N)[nH]n1.Cl`, the “Percent Effect” value was -11.82%.
With `C=C(C)CN1CCN(Cc2cnc(-c3ccccc3C)nc2)CC1.O=C(O)CC(O)(CC(=O)O)C(=O)O` the “Percent Effect” value was 1.349%.
`CC(C)(C)c1nc(CN2CCCC2c2nnc3ccccn23)no1` (configuration not stated) was tested, and the “Percent Effect” value was 0.5342%.
In the case of `CC(C)CC(NCc1cccs1)c1ccccn1` (configuration not stated), the “Percent Effect” value is reported as 99.48%.
`COc1cc(C)sc1C(=O)NCCC(=O)N(C)c1ccccc1` was tested, and the “Percent Effect” value was 0.1249%.
With `COCCN1C(=O)C2(CCN(CC3CC3)CC2)c2ccccc21.O=C(O)C(F)(F)F` the “Percent Effect” value was 22.29%.
For `CC(C)c1cc(NCC(C)N2CCCC2)n2nccc2n1` (configuration not stated), the “Percent Effect” value was 19.07%.
With `CC(=O)N1CCN(C(=O)c2ccc(-c3cccc(C)c3)[nH]c2=O)CC1` the “Percent Effect” value was 14.72%.
In the case of `CSCC[C@@H](CO)Nc1nc(-c2ccccn2)nc2c1c(C)nn2C`, the “Percent Effect” value is reported as 63.32%.
`Cn1cc2c(n1)C(CNCc1ccco1)OCC2.O=C(O)C(F)(F)F.O=C(O)C(F)(F)F` (configuration not stated) was tested, and the “Percent Effect” value was -43.95%.
For `CCN(Cc1ccncc1)C(=O)CCn1c(C)cc2ccccc21`, the “Percent Effect” value was 10.06%.
In the case of `Cc1ccc(CN(CCCn2ccnc2)Cc2c(F)cccc2F)s1.O=C(O)CC(O)(CC(=O)O)C(=O)O`, the “Percent Effect” value is reported as 103.6%.
For `COc1cccc2c(C)c(C(=O)N3CCNCC3C(N)=O)[nH]c12.Cl` (configuration not stated), the “Percent Effect” value was -6.521%.
In the case of `CCc1c(C(=O)N2C[C@H]3CC[C@@H]2CN(c2cnccn2)C3)csc1C`, the “Percent Effect” value is reported as -16.87%.
In the case of `COc1ccsc1C(=O)NCCNc1ccccc1`, the “Percent Effect” value is reported as -5.187%.
In the case of `NC(=O)NC(=O)CN1CCN(CC2CC2)c2ccccc21`, the “Percent Effect” value is reported as 61.15%.
For `CCSCCNc1cc(C)nc2c(C)c(C)nn12`, the “Percent Effect” value was 105.5%.
For `CC1c2ncc(CNC(=O)C3CC3)n2CCN1CC1CCC1.O=C(O)C(F)(F)F` (configuration not stated), the “Percent Effect” value was -0.1216%.
With `O=C(O)C(F)(F)F.O=C(O)C(F)(F)F.O=C(O)C(F)(F)F.O=C1C[C@H]2[C@@H](CCN2Cc2ccccn2)N1Cc1cccnc1` the “Percent Effect” value was -6.498%.
For `CCC(=O)N1CCN(C(=O)Cn2cccn2)CC1`, the “Percent Effect” value was 62.88%.
In the case of `CC(C)Cn1cnc2ccc(NC(=O)CCCn3cccn3)cc2c1=O`, the “Percent Effect” value is reported as 60.75%.
With `N#Cc1ccc(C(=O)NCCCNc2ccc(C(F)(F)F)cn2)cc1` the “Percent Effect” value was 28.89%.
`OC1(CN2CCCCC2)CCN(Cc2c[nH]c(CC3CCCC3)n2)C1` (configuration not stated) was tested, and the “Percent Effect” value was 56.92%.
With `CCc1ccc(CN(C/C=C/c2ccccc2)CCOC)nc1` the “Percent Effect” value was 98.48%.
For `CC(=O)N1N=C(c2ccccc2)OC1C(=O)NCCC1=CCCCC1` (configuration not stated), the “Percent Effect” value was -12.6%.
With `CN(C)C(C)(C)CNC(=O)C(C)(C)c1ccccc1F` the “Percent Effect” value was 97.79%.
In the case of `CNC(=O)[C@H]1C[C@@H]2CN(Cc3cccc(C)c3)C[C@H]1O2.O=C(O)C(F)(F)F`, the “Percent Effect” value is reported as 19.67%.
In the case of `O=C(Nc1cnccn1)[C@@H]1C[C@H]2OCC[C@H]2N(Cc2ccsc2)C1.O=C(O)C(F)(F)F`, the “Percent Effect” value is reported as -23.53%.
`COc1cccc(S(=O)(=O)NC(=O)CCC2CCCO2)c1` (configuration not stated) was tested, and the “Percent Effect” value was 15.02%.
In the case of `O=C(O)C(F)(F)F.O=C(O)C(F)(F)F.c1ccc(N2CC[C@H](OCC3CC3)[C@@H]2Cc2cccnc2)nc1`, the “Percent Effect” value is reported as 14.43%.
`CCn1nc(C)c(CN(Cc2ccccn2)Cc2ccccc2Cl)c1C` was tested, and the “Percent Effect” value was 58.2%.
In the case of `CCNC(=O)Nc1ccc2c(ccn2CC(=O)N(CC)CC)c1`, the “Percent Effect” value is reported as 47.91%.
With `Fc1cnc(N2C[C@@H](OCC3CCOCC3)[C@H]3OCCC[C@H]32)nc1.O=C(O)C(F)(F)F` the “Percent Effect” value was 41.59%.
`Cc1cc(C2CCNCC2)nc(-c2ccsc2)n1.Cl` was tested, and the “Percent Effect” value was -13.2%.
In the case of `C[C@H]1CN(c2ccccn2)C[C@@]12CCN(c1cccnc1)C2=O.O=C(O)C(F)(F)F.O=C(O)C(F)(F)F`, the “Percent Effect” value is reported as 11.35%.
For `Cc1nn(C)c(C)c1CCn1cncc1-c1ccc2c(c1)CC(C)N2C.Cl` (configuration not stated), the “Percent Effect” value was 15.02%.
In the case of `Cc1cc2c(cc1CNC(Cc1cccs1)c1nccs1)OCO2.Cl` (configuration not stated), the “Percent Effect” value is reported as 5.172%.
`Cc1cc(NC(=O)C(C)Nc2cccc(COCc3ccco3)c2)on1` (configuration not stated) was tested, and the “Percent Effect” value was 4.042%.
In the case of `Cc1ccc(-c2cn[nH]c2C2CCCN(c3ccnc(C)n3)C2)cc1` (configuration not stated), the “Percent Effect” value is reported as 19.62%.
`Cc1nn(C)cc1CN1CCCC1c1cccc(Nc2nccs2)n1` (configuration not stated) was tested, and the “Percent Effect” value was 99.7%.
In the case of `Cc1cccc(CN2C[C@@H]3CN(C(=O)c4cnoc4C)C[C@@H]3C2=O)n1.O=C(O)C(F)(F)F`, the “Percent Effect” value is reported as -1.837%.
For `Cc1cc(N(C)CCN(C)C)n2nc(C)cc2n1`, the “Percent Effect” value was -8.3%.
In the case of `CNC(=O)c1cccc(C2CNCCN2C(=O)c2cccc(F)c2)c1.Cl` (configuration not stated), the “Percent Effect” value is reported as -24.93%.
In the case of `CC[C@H]1CN2CC[C@H]1C[C@@H]2CNC(=O)Nc1ccccc1`, the “Percent Effect” value is reported as -5.923%.
In the case of `COc1ccc(C(C)NCc2ccsc2)cc1Cn1cccn1` (configuration not stated), the “Percent Effect” value is reported as -10.38%.
With `c1cncc(-c2ccc3c(c2)C2(CCNCC2)CC3)c1` the “Percent Effect” value was -40.79%.
With `CCN1C[C@H]2[C@@H](C1)N(C(=O)Cc1ccsc1)CC[C@H]2OC.O=C(O)C(F)(F)F` the “Percent Effect” value was -3.863%.
`CC(C)(C)c1cc(NC(=O)CN2CCCC2Cn2cccn2)on1` (configuration not stated) was tested, and the “Percent Effect” value was 77.39%.
With `COCCN(C)c1ccc(NCc2cscn2)nc1` the “Percent Effect” value was 13.97%.
In the case of `Cc1ncsc1CN1C[C@@H]2COC[C@]2(CNC(=O)c2ccccc2)C1.O=C(O)C(F)(F)F`, the “Percent Effect” value is reported as -24.18%.
With `CC(C)NC(=O)c1nc2c(s1)CCCN2Cc1ccccc1` the “Percent Effect” value was 16.22%.
In the case of `Cc1cnn(CC2CCCCN2CC(=O)Nc2nc(C)cs2)c1` (configuration not stated), the “Percent Effect” value is reported as 74.94%.
With `CN1CC(=O)N(c2cccc(F)c2)CC12CCN(S(C)(=O)=O)C2.O=C(O)C(F)(F)F` (configuration not stated) the “Percent Effect” value was -1.241%.
For `CN1CCOCC2(CCCN(C(=O)c3cnccn3)C2)C1.O=C(O)C(F)(F)F` (configuration not stated), the “Percent Effect” value was -11.83%.
In the case of `Cc1cnn(CC(=O)NCC2CCN(c3cc(Cl)ccc3C)C2)c1` (configuration not stated), the “Percent Effect” value is reported as 0.4801%.
With `Cc1cnc(Nc2nccnc2C2CCN(C)CC2)s1` the “Percent Effect” value was 16.42%.
`CNC(=O)[C@H]1C[C@@H]2CN(Cc3csc(C)n3)C[C@@H]2N1S(C)(=O)=O.O=C(O)C(F)(F)F` was tested, and the “Percent Effect” value was 2.273%.
`COc1ccc(CN2C[C@H]3C[C@H](CN(C)C)O[C@H]3C2)cc1.O=C(O)C(F)(F)F.O=C(O)C(F)(F)F` was tested, and the “Percent Effect” value was -20.17%.
With `COc1ccc2nnc(C(=O)NCC3CCCC3)nc2c1` the “Percent Effect” value was 44.72%.
`CCOCC(=O)Nc1ncn(Cc2cccc(Br)c2)n1` was tested, and the “Percent Effect” value was -16.14%.
`Cl.Cl.O=C(NCc1cncc2c1CCN(Cc1cccs1)C2)C1CC1` was tested, and the “Percent Effect” value was 3.264%.
With `CC(C)N(Cc1ccccn1)Cc1nc2c(cnn2C)c(=O)[nH]1` the “Percent Effect” value was 66.99%.
For `COc1cccc(Nc2nc(N3CCCC3)nc3c2CNCC3)c1.Cl`, the “Percent Effect” value was 69.1%.
With `Cc1oncc1C(=O)N[C@@H]1CN(C2CCC2)C[C@@H]2CCCO[C@@H]21.O=C(O)C(F)(F)F` the “Percent Effect” value was 25.58%.
`CCC(CNC(=O)c1ccc(=O)[nH]n1)N1CCc2ccccc2C1` (configuration not stated) was tested, and the “Percent Effect” value was -4.669%.
`Cc1nccn1CCCn1cncc1-c1ccc2c(c1)CC(C)N2C.Cl` (configuration not stated) was tested, and the “Percent Effect” value was 48.58%.
In the case of `O=C(CS(=O)(=O)c1ccc(Cl)cc1)NC1CCCc2ccccc21` (configuration not stated), the “Percent Effect” value is reported as 17.58%.
In the case of `Fc1ccccc1C(CNc1ccncn1)N1CCCC1` (configuration not stated), the “Percent Effect” value is reported as -9.26%.
For `CN(C)C(=O)[C@@H]1C[C@@H]2CCN(C3CCOCC3)C[C@H]2O1.O=C(O)C(F)(F)F`, the “Percent Effect” value was -21.42%.
In the case of `Clc1ccccc1C1(c2ccnc(-c3ncccn3)n2)CCNCC1`, the “Percent Effect” value is reported as -0.2715%.
